These results are taken from PubChem BioAssay AID1568 (National Center for Advancing Translational Sciences (NCATS), 2009).

Inconclusive results are not listed. Where a call stands in place of a potency, no number is given. The source made the active and inactive calls. The call rests on the fitted dose curve; in most records, active means well fitted curve in the direction sought with a large enough effect; inconclusive means small, poorly fitted or top-dose-only effect, or effect the other way, or another doubt; inactive means no such curve, though single readings can be large or run the other way.

This experiment in a line: Cell Viability Secondary Assay to Characterize qHTS Inhibitors of the Interaction of Thyroid Hormone Receptor and Steroid Receptor Coregulator 2. The settings on record: cell viability counter-screen, qHTS titration; series mostly up to 29.9 µM. The source says: NIH Molecular Libraries Probe Production Network [MLPCN]
NIH Chemical Genomics Center [NCGC]
Assay Provider: R. Kip Guy, St. Jude Children's Research Hospital
Thyroid receptor (TR) regulates many homeostatic processes including basal metabolism, cardiovascular function, body weight, and lipid trafficking. TR modulators are potential therapeutics for obesity and hyperlipidemias but current thyroid analogs have undesirable side effects, particularly cardiac stimulation. This secondary assay characterized selected actives identified in the qHTS for Inhibitors of the Interaction of Thyroid Hormone Receptor and Steroid Receptor Coregulator 2. The human follicular thyroid carcinoma cell line WRO (kindly provided by Dr. M. D. Ringel) stably expresses TRbeta and a luciferase reporter gene fused to TR response element. The effect of compounds on the viability of these cells was assessed by measuring ATP levels. Compounds that reduce cell viability are likely cytotoxic.
NCGC Assay Protocol Summary:
Cells were maintained in RPMI 1640 culture medium supplemented with 10% heat-inactivated FBS, 0.33 mg/ml hygromycin, 0.33 mg/ml geneticin, 50 units/ml penicillin, 50 ug/ml streptomycin. Cells were harvested and resuspended at 330,000 cells/ml in assay medium (50% DMEM 50% F-12 medium without Phenol-Red (Cellgro #16-405-CV), L-glutamine, 10% heat inactivated and charcoal treated FBS, 100 uM non-essential amino acid, 50 units/ml penicillin, 50 ug/ml streptomycin). Cells were dispensed at 10,000 cells/30 ul/well into 384 well plates (Corning 3917) and incubated 12 h at 37 C and 5% CO2. Compounds and T3 (100nM final concentration) were added using a pin tool and plates were incubated 16 h incubation at 37 C and 5% CO2. Following incubation, plates were equilibrated at ambient temperature for 30 min, 20 ul of CellTiter-Glo (Promega) was added and luminescence was detected by an EnVision (PerkinElmer).
On the technique in general: In qHTS, concentration-response curves come from the screen itself.
Turning to `COP(=S)(OC)Oc1ccc([N+](=O)[O-])cc1`, the Potency is 31.6 µM (active).

`CN1CC[C@@]2(C)c3cc(O)ccc3N(C)C2O1` (stereo not given in full): the Potency is 14.1 µM (active).

On to `CCCCCn1c(N)c(C(=O)NCc2cccs2)c2nc3ccccc3nc21`, for which the Potency entry was “inactive”.

For the molecule `Cc1[nH]n(-c2ccccc2)c(=O)c1C(c1ccc([N+](=O)[O-])cc1)c1c(C)[nH]n(-c2ccccc2)c1=O`, the Potency result was “inactive”.

Consider `O=C(O)CC1OCC=C2CN3CCC45C6=CC(=O)C(=O)C([N+](=O)[O-])=C6NC4C1C2CC35` (stereo not given), for which the Potency entry is “inactive”.
